These results are taken from PubChem BioAssay (NCATS).

Records with an inconclusive call do not appear. Calls of active or inactive are those of the source. Calls follow the shape of the dose curve; as a rule, active = well fitted inhibition curve with a large enough effect; inconclusive = small, poorly fitted or top-dose-only effect; inactive = no such curve, though single readings can be large or run the other way. *1 amine or outer side, *2 acyl side, *3 side chain or, on linkers, in order; H or OH if unused. Where a SMILES comes first, the peptide text is derived from it. Bridges are numbered along the chain shown (N, C = ends). [ ]: non-standard residue; d: D form. The star is where a group is joined. ξ: configuration not given here. ξhTyr(3S-OH,4S-OH,3'-OSO3H) = NC(C(=O)O)[C@H](O)[C@@H](O)c1ccc(O)c(OS(=O)(=O)O)c1; Orn(4R-OH,5R-OH) = O=C([C@H](C[C@@H](O)[C@@H](O)N[*:3])N[*:1])[*:2]; X2 = CCCCCOc1ccc(-c2cc(-c3ccc(C(=O)*)cc3)no2)cc1; X3 = C[C@H]1CN([*:1])C(C(=O)[*:2])[C@H]1O; ξGln(3R-OH) = NC(=O)C[C@@H](O)C(N)C(=O)O; ξPro(4R-OH) = O=C(O)C1C[C@@H](O)CN1; ξThr(3R) = C[C@@H](O)C(N)C(=O)O
Potency is read from the fitted curve at half-maximal effect.

The assay concerns Zika virus NS2B-NS3 protease (linked construct). Description: Primary screen NINDS Rhodamine qHTS for Zika virus inhibitors (AID 1347160). Also: nearly all actives have a fitted effect of over 55% in size. The conditions noted are these: purified NS2B-NS3 protease, Rhodamine110 substrate fluorescence; series mostly up to 33.1 µM. In short, it runs like this:
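Purified linked NS2B-NS3 protease (NS2B hydrophilic domain joined to NS3 protease by flexible linker), 25 nM in 10 mM Tris-HCl pH 8.0, 0.01% Tween 20. Compounds titrated, 15 min preincubation at room temperature; 1.5 microM Rhodamine110 substrate, FITC fluorescence change over 15 min.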
For `COc1cc(Nc2ccc([N+](=O)[O-])cc2C(=O)O)cc2ccccc12`, the Potency was 2.82 µM (active).

Regarding `CCCCCOc1ccc(-c2cc(-c3ccc(C(=O)N[C@H]4C[C@@H](O)[C@@H](O)NC(=O)C5[C@@H](O)[C@@H](C)CN5C(=O)C([C@H](O)CC(N)=O)NC(=O)C([C@H](O)[C@@H](O)c5ccc(O)c(OS(=O)(=O)O)c5)NC(=O)C5C[C@@H](O)CN5C(=O)C([C@@H](C)O)NC4=O)cc3)no2)cc1` (stereo partly drawn) (X2-[Orn(4R-OH,5R-OH)][ξThr(3R)][ξPro(4R-OH)][ξhTyr(3S-OH,4S-OH,3'-OSO3H)][ξGln(3R-OH)][X3]; lactam 1-C), the Potency was 4.47 µM (active). For `Cc1ccc2[nH]c(=O)c(C3=NN(C(=O)CCC(=O)O)C(c4ccc(Br)cc4)C3)c(-c3ccccc3)c2c1` (stereo not drawn), the Potency was 3.16 µM (active).

With `COc1cc(/C=C/c2ccccc2)c(C(=O)O)c(O)c1CC=C(C)C`, the Potency is 10 µM (active). Regarding `COc1cc2c(c(O)c1OC/C=C(\C)CC/C=C(/C)CCC=C(C)C)CN(C(CCC(=O)O)C(=O)O)C2=O` (stereo not drawn), the Potency was 7.94 µM (active). With `C/C=C/C=C/C=C/C(=O)O[C@@H]1[C@@H](OC)C2=C(C(=O)N(C(CCC(=O)O)C(=O)O)C2)[C@@]2(C)CCCC(C)(C)[C@H]12` (stereo partly drawn) the figure was 7.08 µM (active); with `O=C1NC(=O)/C(=C/c2cccc(C(F)(F)F)c2)S1`, 3.55 µM (active).

Turning to `CC1C(O)C(O)C2C(C(=O)OCCc3ccc(O)cc3)=COC(O[C@@H]3O[C@H](CO)[C@@H](O)[C@H](O)[C@H]3O)C12` (stereo partly drawn), the Potency is 8.91 µM (active). As for `C/C(=C\CC/C(C)=C/CC[C@]1(C)CCc2cc(O)cc(C)c2O1)CC/C=C(\C)C(=O)O`, the Potency was 2.2 µM (active). As for `Cc1cc(C)c2nc(-c3ccccn3)cc(C(=O)Nc3ccc(S(=O)(=O)Nc4onc(C)c4C)cc3)c2c1`, the Potency is 2.24 µM (active).

As for `O=C(O)C1(c2ccc(-c3ccc(Cl)c(Cl)c3)c(F)c2)CC1`, the Potency is 8.91 µM (active). As for `COc1cc(C)c(C(=O)OC2C(C)OC(OC3CCC(C)C4C3C=C(C)C3/C(C)=C\CC/C(C)=C/C5(C)C=C(C(=O)O)C(C)CC56OC(=O)/C(=C(\O)C34C)C6=O)C(O)C2O)c(OC)c1` (stereo not drawn), the figure is 2.47 µM (active); as for `C=C1C2CCC3C(CCC4[C@@]3(C)CCC[C@@]4(C)C(=O)O)(C2)[C@@H]1OC(=O)/C(C)=C\C` (stereo partly drawn), 10 µM (active).
